# JMJD2A Tudor inh – blocks the human JMJD2A Tudor domain; Potency, µM (top dose mostly 114 µM), without a hit: at the top dose activity change, negative = inhibition, most hits filed as inhibitors; AID 504339; AlphaScreen JMJD2A-Tudor / H3K4me3 peptide binding; 390,000 tested, 4.4% active; also: % is scaled to controls: 0 for no effect and ±100 for the full control effect; nearly all actives have a fitted effect of over 50% in size
# HP1b chromo inh – inhibitors of HP1-beta chromodomain binding to methylated histone tails | AlphaScreen HP1-beta / biotin-H3K9me3 peptide binding | Potency, µM (series often up to 114 µM), inactives show at the top dose activity change, negative = inhibition, usual class: inhibitors | 390,000 tested, 0.56% active; also: nearly all actives have a fitted effect of over 70% in size
#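 AlphaScreen: HP1-beta (50 nM) preformed 30 min with biotin-H3(1-18)K9me3 peptide (50 nM) in PBS pH 7.4, 0.01% Tween-20. Compound added for 30 min at RT, then streptavidin donor/nickel chelate acceptor beads (10 ug/mL) for 30 min.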
# G9a block – G9a (human) methyltransferase inhibition. Q96KQ7. G9a H3K9 monomethylation, AlphaScreen, 2 h. Potency, µM (top dose mostly 102 µM), for the others: top-dose activity, negative = inhibition, actives largely listed as inhibitors. 350,000 tested, 8.8% active; also: % is scaled to controls: 0 for no effect and ±100 for the full control effect; nearly all actives have a fitted effect of over 75% in size
#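 Enzyme 20 nM + cpd, 15 min RT; add b-H3K9 pep 500 nM / SAM 20 uM; 2 h RT; anti-H3K9me1 Ab 0.5 ug/mL + SA donor / anti-rabbit acceptor beads 20 ug/mL each, 10 min; AlphaScreen read.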
# BAZ2B inh – BAZ2B (human) inhibition; Q9UIF8; AlphaScreen BAZ2B-H3K14Ac peptide displacement; Potency, µM (series often up to 114 µM), for the others: top-dose activity change, negative = inhibition, hits mostly inhibitors; 360,000 tested, 4.4% active; also: % is scaled to controls: 0 for no effect and ±100 for the full control effect; nearly all actives have a fitted effect of over 60% in size
#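 AlphaScreen luminescence quantifies BAZ2B engagement of H3K14Ac peptide; the protein and biotinylated peptide are both at 50 nM final, buffer PBS pH 7.4 with 0.01% Tween-20, all steps at room temperature.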
# L3MBTL1 block – L3MBTL1 (human) inhibition; Q9Y468; AlphaScreen L3MBTL1–H3K9me1 peptide binding; Potency, µM (titrated, usually from 57.1 µM), without a hit: at the top dose activity, negative = inhibition, usual class: inhibitors; 230,000 tested, 0.66% active; also: % is scaled to controls: 0 for no effect and ±100 for the full control effect; nearly all actives have a fitted effect of over 60% in size
#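 AlphaScreen proximity signal between nickel-chelate acceptor and streptavidin donor beads (final 10 ug/mL) reports binding of 50 nM L3MBTL1 to 75 nM biotin-H3 K9me1 peptide; complex incubated with compounds 30 min at room temperature; cefsulodin titration as control.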
# * hit, by the source's call; ? = inconclusive; . = not tested or not shown; [ ] = dose if it differs, or a comment. Shown are actives, neighbours in structure and some others; about 11% of the full set was active somewhere. Calls follow the shape of the dose curve; as a rule, active = well fitted inhibition curve with a large enough effect; inconclusive = small, poorly fitted or top-dose-only effect; inactive = no such curve, though single readings can be large or run the other way. Potency is read from the fitted curve at half-maximal effect.
SMILES,JMJD2A Tudor inh,HP1b chromo inh,G9a block,BAZ2B inh,L3MBTL1 block
CN1c2ccccc2-c2nc3ccccc3n2C1c1ccccn1 (stereo not drawn),-24.1%,61.0%,50.1µM*,?,33.8%
O=C1c2ccccc2-c2onc3c(N4CCN(C5CCCCC5)CC4)cc(NCCO)c1c23,?,?,-43.1%[59 µM],31.6µM*,.
O=C(CN1C(=O)C2CCCCC2C1=O)NC1CCCc2ccccc21 (stereo not drawn),-6.9%,36.7%,?,-2.4%,-12.0%
C#CCOCCOCCOCCNc1nc(N2CCN(C(=O)[C@H]([C@@H](C)CC)n3cc([C@@H](N)CC(C)C)nn3)CC2)nc(N2CCN(C(=O)[C@H](Cc3cc4ccccc4[nH]3)n3cc([C@@H](N)CC(C)C)nn3)CC2)n1,.,.,?,56.2µM*,.
O=C(NCCc1ccccc1)c1ccc(NCC2CCCO2)c([N+](=O)[O-])c1 (stereo not drawn),-21.8%,-1.3%,-2.3%[59 µM],?,.
Cc1ccc(CN2CCSCC2)cc1,22.4µM*,?,.,?,3.8%
O=C(Nc1nc2c(F)cccc2s1)c1ccc(S(=O)(=O)N2CCOCC2)cc1,-10.1%,26.8%[57 µM],-2.6%[59 µM],1.4%,.
O=C(Nc1cccc(C(=O)O)c1)/C(=C\C=C\c1ccccc1)NC(=O)c1ccccc1,-0.7%,33.7%,?,-18.2%,5.9%
CCOc1ccccc1NC(=S)/C(=C(\[O-])c1ccc2c(c1)OCCO2)[n+]1ccc(CC)cc1,-33.6%[57.1 µM],?,8.91µM*,?,.
CC(=O)c1ccc(N2CCN(C(=O)c3cn(C)c(=O)c4c3c3ccccc3n4C)CC2)cc1,-17.4%,30.3%,0.8%[59 µM],-23.4%,.
NS(=O)(=O)c1ccc(CNC(=O)C2CCCN2C(=O)c2cccs2)cc1 (stereo not drawn),-9.0%,31.0%,.,.,-5.2%
COc1cccc(N2CCN(C(=O)c3ccc4nc(N5CCCCC5)sc4c3)CC2)c1,?,-10.0%,39.8µM*,-5.6%,.
CC(=O)NC(CC(=O)Nc1cccc(S(=O)(=O)N2CCOCC2)c1)c1ccccc1 (stereo not drawn),-16.0%,-15.0%,5.8%,4.6%,-3.1%
O=C(NC1CCCCC1)N1CCN(Cc2nc3ccccc3c(=O)[nH]2)CC1,10µM*,25.4%,.,.,.
O=C(CC(c1ccc(F)cc1)c1ccco1)N1CCCC1 (stereo not drawn),-19.9%,32.4%,39.8µM*,6.8%,-4.2%
Cc1ccc(C(=O)Nc2ccc(O)cc2C(=O)O)cc1C,?,3.3%,?,79.4µM*,.
Cc1ccc(C(=O)NNC(=S)NC(=O)c2ccc(Cl)cc2)cc1,-26.9%,2.2%,39.8µM*,4.9%,0.9%
Cc1ccc(NC(=O)c2ccco2)c(OCc2cc(=O)n3cc(C)sc3n2)c1,3.6%,25.8%[57 µM],-5.1%[59 µM],5.8%,.
CC(=O)NC(c1ccc(Cl)cc1Cl)c1ccc2cccnc2c1O (stereo not drawn),28.2µM*,-2.6%,.,28.2µM*,-26.5%
Oc1ccc(C=NNc2ccccn2)c(O)c1,20µM*,12.9%,.,.,.
CNC(=S)NNc1nc(N2CCOCC2)nc(N2CCOCC2)n1,25.1µM*,?,?,-6.8%,12.3%
Cc1ccc(NC(=O)n2ncc3c(C)cccc32)c(C)c1,3.8%,14.6%,-20.7%,-9.5%,.
COc1ccc(NS(=O)(=O)c2ccc3c(c2)CCN3C(=O)CCC(=O)O)cc1OC,-4.8%,26.5%,-45.7%,2.7%,.
Cc1cccc(Nc2nnc(SC/C(O)=C(\C#N)c3nc4ccccc4[nH]3)s2)c1,-16.6%,0.6%,15.8µM*,-32.6%,-18.2%
Clc1cccc(C2CCN(Cc3nc(CC4CC4)no3)C2)c1 (stereo not drawn),-34.0%,40.1%,48.7%,-7.7%,2.0%
SMILES,JMJD2A Tudor inh,HP1b chromo inh,G9a block,BAZ2B inh,L3MBTL1 block
Brc1ccccc1OCCN1CCOCC1,3.16µM*,?,25.1µM*,?,0.5%
Nc1ccc(O)c2c1C(=O)c1ccccc1C2=O,5.62µM*,?,7.08µM*,3.98µM*,?
C[C@@]12CCC(=O)C=C1CC[C@H]1[C@H]3CC[C@](O)(C(=O)CO)[C@]3(C)CC(=O)[C@@H]12,.,.,14.6%[21.5 µM],.,.
Cc1cccc(N2C(=O)c3ccc(C(=O)Nc4ccccn4)cc3C2=O)c1,-17.2%,35.0%,-1.1%,-14.1%[57.1 µM],.
CCOC(=O)C1C(C(=O)OC)=C(CC(C)C)c2ccccc2N1S(=O)(=O)C(F)(F)F (stereo not drawn),.,.,53.6%[59 µM],.,.
O=C1NC2(NN1c1ccccc1)C1CC3CC(C1)CC2C3 (stereo not drawn),2.4%,22.7%,?,13.2%,.
COc1ccc(N2CC(C(=O)OC(C)C(=O)c3ccccc3)CC2=O)cc1 (stereo not drawn),2.1%,35.0%,2.9%,-27.3%,-1.4%
CC(C)CCN1C(=O)c2ccccc2CC1(C)C(=O)NC1CCC(C)CC1 (stereo not drawn),-13.1%,3.1%,4.6%[59 µM],-1.2%,.
Cc1[nH]n(-c2ccc(Cl)cc2)c(=O)c1C=Nc1ccc(S(=O)(=O)N2CCOCC2)cc1,-29.2%,-5.7%,50.1µM*,-33.6%,-12.6%
O=S(=O)(Nc1cccc2ccccc12)c1ccccc1,-22.6%,14.6%,.,-1.3%,10.1%
CN(NC(=O)CN1C(=O)c2ccccc2C1=O)C1=NS(=O)(=O)c2ccccc21,-9.7%,26.9%,79.4µM*,-11.9%,-0.9%
O=C(NCc1ccc(F)cc1)C1CCN(S(=O)(=O)c2ccc3c(c2)CCCN3C(=O)C2CCC2)CC1,-16.8%,11.9%[57 µM],-3.8%[59 µM],1.7%,.
Cc1ccc(CN2CCCN(C)CC2)c(C)c1,3.16µM*,?,3.55µM*,56.2µM*,-2.0%
CCCCN(C(=O)CSc1nnc2ccccn12)c1c(N)n(Cc2ccccc2)c(=O)[nH]c1=O,-5.7%,11.9%,?,4.3%,-19.1%
O=C(O)CCCN1C(=O)/C(=C/c2cn(-c3ccccc3)nc2-c2cccs2)SC1=S,14.1µM*,?,?,44.7µM*,.
COc1ccc(N=Nc2n(C)c3ccccc3[n+]2C)cc1,.,.,.,39.8µM*,-20.1%
O=C(CN1CCN(S(=O)(=O)c2ccc(Cl)cc2)CC1)Nc1ccc(N2CCOCC2)cc1,-21.4%,16.4%,56.2µM*,-27.3%,-0.2%
CC(C)C1Cc2c(sc3ncnc(NN)c23)CO1 (stereo not drawn),25.1µM*,22.3%,-12.2%[2.33 µM],28.2µM*,.
COc1ccc(-c2nc(N3CCN(S(=O)(=O)c4ccccc4)CC3)c3ccccc3n2)cc1,-15.8%,44.3%,.,.,.
COc1ccc(N2CCN(C(=O)CN(c3cccc(Br)c3)S(C)(=O)=O)CC2)cc1,?,-20.2%,-32.8%[2.33 µM],?,.
N#CC1(NC(=O)COc2ccccc2[N+](=O)[O-])CCCCC1,20µM*,?,17.8µM*,5.4%,-0.9%
O=C(Nc1ccncc1)c1cccc(S(=O)(=O)N2CCCC2)c1,2.1%,47.7%,97.1%,9.9%,.
CN(C)/N=C/c1ccc(Sc2ccccc2[N+](=O)[O-])o1,39.8µM*,35.5µM*,25.1µM*,20µM*,?
Cc1ccc(C)c(N2CCN(C(=O)c3cc4cc5ccc(C)cc5nc4o3)CC2)c1,-24.3%,20.8%,4.0%[59 µM],.,.
